Target: AT4G31550 (Arabidopsis thaliana, UniProt Q9SV15 228-325)
Assay: DPI-ELISA; DPI-ELISA, streptavidin 384-well plate, 1-2 pmol biotinylated dsDNA per well, crude native E. coli extract, anti-His detection; buffer as in Brand et al. [46],; high values mean tight binding
Settings: tags: C-terminal His (pET-DEST42); label: 5' biotin on forward strand; dsDNA, one strand shown

AT4G31550, sequence (Q9SV15 228-325): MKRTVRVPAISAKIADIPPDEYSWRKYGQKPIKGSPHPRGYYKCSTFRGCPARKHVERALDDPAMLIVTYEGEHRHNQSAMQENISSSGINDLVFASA

Sequence	binding signal
AAAAAATTGGTTCTCATTTCTACTTCAAAA	0.57 ± 0.127 absorbance
AAAAAATCCTGTTTGCGTTTGATTTTAAAA	0.51 ± 0.099 absorbance
AAAAAACTACCTCTACTCTAGCCTTAAAAA	0.515 ± 0.0495 absorbance
AAAAAAGGTTTAGCCCATGCCTGTGCAAAA	0.645 ± 0.12 absorbance
AAAAAAGTACATGCGTAGATAATGTTAAAA	0.59 ± 0.127 absorbance
AAAAAATCCATGTTTAAGCTGGTCTCAAAA	0.695 ± 0.148 absorbance
AAAAAACGCTTTCAGTTTTGATCTTAAAAA	0.495 ± 0.0778 absorbance
AAAAAACATGTCGCACCTGTACTAACAAAA	0.66 ± 0.127 absorbance
AAAAAAAGTTACCAGTACGCGTCGGGAAAA	0.64 ± 0.141 absorbance
AAAAAACACAGCATTAGGCTATCGGTAAAA	0.655 ± 0.134 absorbance
AAAAAATTTGGTCTTCGTCCTCGCTTAAAA	0.9 ± 0.0707 absorbance
AAAAAATCCATTCTTCGCGTTTATCCAAAA	0.53 ± 0.0849 absorbance
AAAAAAACGCTCAAGTCTATCAGTAGAAAA	0.74 ± 0.141 absorbance
AAAAAAGTCATTATAACCCAAACTCTAAAA	0.5 ± 0.113 absorbance
AAAAAACGGAAGATCGTGACTGCTAGAAAA	0.715 ± 0.0354 absorbance
AAAAAAGCCCCTTGCGCCTCTCTACCAAAA	0.62 ± 0.0424 absorbance
AAAAAAATCTCACTCCTGGTCCCCATAAAA	0.56 ± 0.099 absorbance
AAAAAACTGCTTGCCCCTGTCTCCATAAAA	0.67 ± 0.17 absorbance
AAAAAAACAGCTCGGTGCCACTGTGGAAAA	0.61 ± 0.0424 absorbance
AAAAAAGTTTCCTACTTGTGTCTGTGAAAA	0.53 ± 0.0849 absorbance
AAAAAAGAGTGGTTTATTAATGTATAAAAA	0.74 ± 0.184 absorbance
AAAAAATGCCGAGACCCCATGCCGGCAAAA	0.51 ± 0.099 absorbance
AAAAAAGACACTCTAATTCCGTAGGCAAAA	0.405 ± 0.0495 absorbance

Sequence	binding signal
AAAAAAGGAAGTACTGACGATCTGGAAAAA	0.615 ± 0.148 absorbance
AAAAAATTTTGTTTTTGCTTTTCCTTAAAA	0.38 ± 0.0566 absorbance
AAAAAATGATGTTGGCGCATTTAAACAAAA	0.53 ± 0.127 absorbance
AAAAAATTCCGGCTTGACGCTGCATAAAAA	0.655 ± 0.106 absorbance
AAAAAAAAGAGCCTGGGGGTTCGCATAAAA	0.655 ± 0.0636 absorbance
AAAAAAGTCCGCCCTTAATTCATATTAAAA	1.37 ± 0.269 absorbance
AAAAAACATCGCTGTCGTTGACGTTGAAAA	3.48 ± 0.474 absorbance
AAAAAACTTGCTCCTCCGTTTTACTCAAAA	0.775 ± 0.276 absorbance
AAAAAATTCAAAATGATCACTACGGGAAAA	0.545 ± 0.0778 absorbance
AAAAAAGGCGGTCGTAGTTGTGGGAGAAAA	1.14 ± 0.0849 absorbance
AAAAAACCCGTTCTACCTTATTCCTGAAAA	0.525 ± 0.106 absorbance
AAAAAACCCGGTTGGAGAAAATAATTAAAA	0.55 ± 0.127 absorbance
AAAAAAGGGTTTAGATGTCCTTCAAAAAAA	0.59 ± 0.099 absorbance
AAAAAAAGTATCAAAGCCTAGGGCTGAAAA	0.605 ± 0.205 absorbance
AAAAAACAACTTGGAGGATTTACAGCAAAA	0.73 ± 0.141 absorbance
AAAAAATCTAGGGGTACCTATTTGGCAAAA	0.675 ± 0.12 absorbance
AAAAAACAGGCCGATTCCGATCCCGGAAAA	0.535 ± 0.0919 absorbance
AAAAAAGTTCGGGGCTTGGTTTGGAAAAAA	0.765 ± 0.205 absorbance
AAAAAATGTATTCGTGTCCACTCCATAAAA	0.53 ± 0.0707 absorbance
AAAAAATTCAGAGCTTCGAGGTTCCGAAAA	0.66 ± 0.0707 absorbance
AAAAAATGTCTTCTTACACCCTCTAGAAAA	0.68 ± 0.0707 absorbance
AAAAAAGGGTCGCTGTGAGCTCATGAAAAA	0.575 ± 0.12 absorbance
AAAAAATTACTATTACACACTTGGGGAAAA	0.6 ± 0.127 absorbance

Sequence	binding signal
AAAAAAGTGTTAGATTGTAGTTGATAAAA	0.675 ± 0.106 absorbance
AAAAAATGGCTCGGGTTCCAAGGTTGAAAA	0.645 ± 0.0919 absorbance
AAAAAATGCCATTGTACCTGTGTTCGAAAA	0.395 ± 0.0354 absorbance
AAAAAACCACCCAGTCTGTTTCTACTAAAA	0.54 ± 0.141 absorbance
AAAAAATGCCCTTTTTATCTTTATGTAAAA	0.65 ± 0.0707 absorbance
AAAAAAGGCGTCTGACTGTAACTCGTAAAA	1.43 ± 0.445 absorbance
AAAAAATTACGTTTGTATTTGTAAAA	0.555 ± 0.0636 absorbance
AAAAAAGTTGCCGACGATTGCGGGTTAAAA	0.735 ± 0.163 absorbance
AAAAAAATCGTTGTTATCGTATTTATAAAA	0.565 ± 0.12 absorbance
AAAAAACGTTAACACTGATTTAGGGTAAAA	0.595 ± 0.0778 absorbance
AAAAAATTCGGGACTAGTAGTGGTGAAAAA	0.605 ± 0.0778 absorbance
AAAAAACCTTCCCCCTCTTCTGCCTTAAAA	0.665 ± 0.0354 absorbance
AAAAAAATGCGCCCTTTCTGACATAAAAAA	0.615 ± 0.106 absorbance
AAAAAATAGTGTGATTGGTATCCAGTAAAA	0.645 ± 0.0495 absorbance
AAAAAAATCCATATTATTGCTACCCGAAAA	0.595 ± 0.0636 absorbance
AAAAAATGGTCGATCCGCATGCAGTTAAAA	0.52 ± 0.099 absorbance
AAAAAACTGTCTGTCCTATATCACTTAAAA	0.66 ± 0.099 absorbance
AAAAAAGTTCGTGCTTAACCCAGTTTAAAA	0.69 ± 0.099 absorbance
AAAAAAAACAAAACCTCCTAATAGCGAAAA	0.42 ± 0.113 absorbance
AAAAAAATCACGGTTCGACCTCCAGCAAAA	0.7 ± 0.127 absorbance
AAAAAACACTGCACTATTGGGAGTTCAAAA	0.615 ± 0.177 absorbance
AAAAAAAAGTGCCAACGTTCAAGAAAAA	0.38 ± 0.099 absorbance
AAAAAAATATTTGAGCTAGGTTATCAAAAA	0.57 ± 0.113 absorbance

Sequence	binding signal
AAAAAACCGACCTGCACGTCGCTGCTAAAA	0.505 ± 0.106 absorbance
AAAAAACCAGCCTCAGTCCTGAACAAAAAA	0.605 ± 0.0636 absorbance
AAAAAAGTGTGTGGCTCAGGATTCCCAAAA	0.55 ± 0.0849 absorbance
AAAAAATACTCTTCCTCGTTCTTGGTAAAA	0.57 ± 0.127 absorbance
AAAAAAAGGGTCCGGTGCATACATGTAAAA	0.57 ± 0.156 absorbance
AAAAAACACTCACACCTATACGGCTCAAAA	0.665 ± 0.233 absorbance
AAAAAACAGTTCGATGTCACCCCCGCAAAA	0.565 ± 0.106 absorbance
AAAAAATTCGTATCTGTACCCTATGCAAAA	0.79 ± 0.283 absorbance
AAAAAATAATTACAAGTCGGCTCCACAAAA	0.69 ± 0.0707 absorbance
AAAAAAAACTGTCGCCCCCGGCTGGCAAAA	0.545 ± 0.12 absorbance
AAAAAAGGGTTTGTCGGGAATTGCCGAAAA	0.58 ± 0.0849 absorbance
AAAAAAGTGCACGACCCATTTATATAAAAA	0.5 ± 0.099 absorbance
AAAAAATTTGTACTTTAAGTTTACATAAAA	0.56 ± 0.0849 absorbance
AAAAAATCCCTGCTCCCCTGGTTCCTAAAA	0.45 ± 0.141 absorbance
AAAAAATTGTGCCTCTGCCCTCGCCTAAAA	0.62 ± 0.127 absorbance
AAAAAAAAGCTTCGGAGTCTTGAGAAAAAA	0.685 ± 0.0354 absorbance
AAAAAAGATCTAGGCCTTGGGACTCAAAAA	0.415 ± 0.0636 absorbance
AAAAAATCTTCACCTCACTTCGGTTTAAAA	0.67 ± 0.0566 absorbance
AAAAAATACGTCTACGTGGTTGTCGTAAAA	0.72 ± 0.127 absorbance
AAAAAACGCCTTATGCCTCCCGCTCGAAAA	0.675 ± 0.0354 absorbance
AAAAAAGTCTCACCTTTAGTCTTAATAAAA	0.64 ± 0.0283 absorbance
AAAAAAGGCTGTGGCCAATGTTCGTAAAAA	0.55 ± 0.0566 absorbance
AAAAAATCGCGAACGTACGTCCGCGGAAAA	0.51 ± 0.113 absorbance

Sequence	binding signal
AAAAAAGCCGTGGGTGATGGTCACAGAAAA	0.56 ± 0.113 absorbance
AAAAAAGGCCACGGTAACCCCTTTTGAAAA	0.695 ± 0.12 absorbance
AAAAAAGTGTTTGTGCTTCTCTCTGTAAAA	0.58 ± 0.0707 absorbance
AAAAAAGGGCCCACTATCGACGTCAAAA	0.605 ± 0.134 absorbance
AAAAAACTCTTAAGGAAAGTTCCGACAAAA	0.645 ± 0.12 absorbance
AAAAAATCCTTTTCTCTTTCTGTTTCAAAA	0.575 ± 0.12 absorbance
AAAAAATAAATCGCGGCTACTGCTTCAAAA	0.55 ± 0.141 absorbance
AAAAAAGGTAATGCCGGTCCCAGTATAAAA	0.525 ± 0.0778 absorbance
AAAAAACCGATCATCACATATCACTGAAAA	0.58 ± 0.141 absorbance
AAAAAAAAATCGAATTTGGACTTCCGAAAA	0.775 ± 0.0354 absorbance
AAAAAATCGTAAATGCCCATAGCCGTAAAA	0.555 ± 0.106 absorbance
AAAAAATATCTGATCCAATTTAGGTCAAAA	1.5 ± 0.0212 absorbance
AAAAAAATGTTCAAGCTCGATCTACAAAAA	0.63 ± 0.127 absorbance
AAAAAAGCTTCGCGCCAGCGGGAAAA	0.695 ± 0.0636 absorbance
AAAAAAGCTAGTGCTGCCACCAACGTAAAA	0.535 ± 0.12 absorbance
AAAAAAGGTTGGTACGTCGAGTTCTTAAAA	0.565 ± 0.163 absorbance
AAAAAATCCTATCTTGGCTTTGGCCTAAAA	0.65 ± 0.156 absorbance
AAAAAATGGGGCTCTGGCCCACCGTAAAAA	0.525 ± 0.0778 absorbance
AAAAAATGTCTAGACTCGGACATTCGAAAA	0.54 ± 0.0566 absorbance
AAAAAATCGCACTGCCGCCGATGGCTAAAA	0.625 ± 0.134 absorbance
AAAAAACTCGTACATCTATCGCTACGAAAA	0.54 ± 0.0849 absorbance

From paper PMC3795721, “Screening for Protein-DNA Interactions by Automatable DNA-Protein Interaction ELISA”
